# USP10 block: human USP10 deubiquitinase inhibition; hit rate 1.1% among 47,000; purified USP10, Ub-rhodamine fluorescence, 60 min; AID 1645856; inhibition, % at 20 µM
# USP8 inh: inhibitors of human USP8 deubiquitinase. P40818. purified USP8, Ub-rhodamine cleavage fluorescence, 30 min. inhibition, % at 20 µM. hit rate 4.2% among 47,000
# USP28 block: human USP28 deubiquitinase inhibition; inhibition, % at 25 µM; hit rate 3% among 47,000; purified USP28, Ub-rhodamine cleavage fluorescence, 30 min; AID 1645857; Q96RU2
# USP17 block: blocks human USP17 ubiquitin-rhodamine cleavage; purified USP17, Ub-rhodamine cleavage fluorescence, 3 h; hit rate 6.5% among 47,000; inhibition, % at 50 µM; A8MUK1
# USP30 inh: human USP30 deubiquitinase inhibition | Q70CQ3 | purified USP30, Ub-rhodamine cleavage fluorescence | inhibition, % at 25 µM | hit rate 5.3% among 47,000
# Target sequence (Q70CQ3 whole entry, looked up): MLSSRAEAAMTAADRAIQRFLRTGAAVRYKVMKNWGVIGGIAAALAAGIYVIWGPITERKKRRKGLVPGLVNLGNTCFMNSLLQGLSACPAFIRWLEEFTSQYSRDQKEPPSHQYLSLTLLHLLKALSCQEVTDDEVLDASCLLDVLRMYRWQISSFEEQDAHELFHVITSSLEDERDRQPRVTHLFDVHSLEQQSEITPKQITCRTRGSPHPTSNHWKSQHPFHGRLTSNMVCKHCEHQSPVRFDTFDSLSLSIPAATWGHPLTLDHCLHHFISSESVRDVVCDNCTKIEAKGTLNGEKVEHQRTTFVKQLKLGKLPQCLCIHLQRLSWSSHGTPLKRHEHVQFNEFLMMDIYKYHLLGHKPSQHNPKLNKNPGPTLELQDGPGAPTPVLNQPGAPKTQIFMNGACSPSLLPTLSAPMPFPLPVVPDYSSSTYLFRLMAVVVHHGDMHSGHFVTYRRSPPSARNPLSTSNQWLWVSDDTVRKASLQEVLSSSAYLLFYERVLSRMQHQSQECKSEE
# Active calls of the source: *; i = inactive; / = no result given. Compounds with a hit are over-represented: about 14% of the library has one in this group of screens. No stated cut-off is given here; in the data, active means inhibition above about 30%; inactive means the rest.
SMILES,USP10 block,USP8 inh,USP28 block,USP17 block,USP30 inh
Cc1ccc(C)c(S(=O)(=O)N2CCN(C(C)c3nc4ccccc4c(=O)[nH]3)CC2)c1 (centres undefined),-3,1,-11,-7,-18
Cc1ccc(NC(=O)COc2ccccc2/C=C2/NC(=O)N(Cc3ccc(F)cc3)C2=O)cc1,36*,24,39*,29,45*
Cc1ccc(C(=O)N(CN2CCCC2=O)c2ccccc2)cc1,1,-2,/,5,/
O=C(COC(=O)CCc1ccc(S(=O)(=O)N2CCOCC2)cc1)Nc1ccc2c(c1)OCCO2,3,10,65*,/,20
O=C1OCC2=C1C(c1ccc3c(c1)OCO3)CC(=O)N2c1cccc(F)c1 (centres undefined),2,-18,-12,-3,0
CC1(C)Oc2ccc(C#N)cc2[C@H](N2CCCC2=O)[C@H]1O,0,3,-6,-13,-18
O=C(Nc1ccccc1C(F)(F)F)N1C[C@@H]2C[C@H]1C[C@@H]2NS(=O)(=O)c1ccccc1,1,-9,-6,2,-7
CCN1CCc2c(sc(NC(=O)CSc3ccc(Cl)cc3)c2C(N)=O)C1,-7,0,15,34*,28
CCOC(=O)c1cnc(Nc2ccccc2OCC)c2ccccc12,-4,60*,-34,-14,-110
CCN1CCc2c(cccc2-n2nnc(C(=O)NCC3CCCO3)c2C)C1 (centres undefined),-4,-2,-34,-38,-125
Cc1cc2nccc(C3CCN(C(=O)COc4cccnc4)CC3)n2n1,-12,49*,-27,8,-270
CCOc1ccccc1C(=O)Nc1cc(N2CCCS2(=O)=O)ccc1C,3,9,32*,14,29
Cc1ccc(C(=O)N2CCC3(CC2)CC2(CO3)Nc3ccccc3-n3cccc32)cn1 (centres undefined),0,67*,-42,29,-184
O=c1nc2n(c3ncccc13)CCC2,0,14,7,11,6
Cc1nccc(C(=O)N2CC[C@H]3NC(=O)c4ccccc4OCC/C=C/C[C@H]3C2)n1,-3,-1,-8,0,-18
COc1ccc(-c2cc3nc(C)cc(Nc4ccc(F)cc4)n3n2)cc1OC,4,-5,14,-2,85*
Cc1cccc(OCC(=O)Nc2cc(F)c3nc(N4CCOCC4)ccc3c2)c1,-10,60*,-51,-12,-139
O=C(c1ccc(Br)o1)N(Cc1ccccc1Cl)c1ccccn1,5,-12,31*,18,21
CCc1nc(NCCc2ccccc2)c(C#N)c2c1CCCC2,-6,-12,-22,-16,-34
CC(=O)c1cc2c(=O)c3c(C(=O)O)c(O)c(O)cc3oc2c(C(C)=O)c1-c1coc2cc(O)c(O)c(C(=O)O)c2c1=O,-3,-63,40*,46*,-87
Cc1snc(SCc2nc(COc3ccc(Cl)cc3Cl)n[nH]2)c1C#N,19,-12,40*,15,40*
CC(C)(C)c1cc(NC(=O)CCc2ccccc2)no1,11,11,1,4,24
O=C(Nc1ccc(N2CCN(Cc3ccccc3)C2=O)nc1)C1CCC1,3,19,5,9,17
O=C(COc1ccccc1F)N1CCSc2ccc(Cl)cc21,8,15,41*,32*,34*
Cc1ccc(C)c(C(=O)N2CCC(n3cnnc3-c3ccccc3)CC2)c1,1,-86,-5,-27,0
SMILES,USP10 block,USP8 inh,USP28 block,USP17 block,USP30 inh
COc1ccc(CNC(=O)c2ccccc2C(=O)c2ccc3c(c2)NC(=O)CO3)cc1,4,6,-1,9,1
CN1C[C@H]2CCN(C(=O)NCCc3c[nH]c4ccccc34)C[C@H]21,0,0,-14,-9,-2
CN(C)c1nc(NCc2ccccc2)nc(Oc2ccc(=O)[nH]n2)n1,-1,0,33*,9,31*
CCCc1nc2ccccc2n1CC(=O)N1CCc2ccccc21,0,5,3,12,15
CN1CCN(c2ccc3ccc(C(=O)NCCc4cccnc4)cn23)CC1,-9,-31,-94,-72,-289
COc1ccc(CCN2CC(C(=O)Nc3ccc4c(c3)OCO4)CC2=O)cc1OC (centres undefined),-2,17,8,7,7
Clc1ccc2c(Nc3ccc4c(c3)OCO4)ccnc2c1,7,-66,43*,56*,53*
Cc1ccc([N+](=O)[O-])cc1S(=O)(=O)Nc1cc2sc(=O)oc2c2ccccc12,37*,89*,61*,67*,-10
Cc1ccc(NC(=O)C2=CC(c3ccc(F)cc3)=NS(=O)(=O)N2C)cc1,12,-9,10,16,29
CCc1ccccc1NC(=O)CCn1c(=O)c2cccn2c2ccccc21,5,37*,-26,-15,-25
Cc1ccc(NC(=O)c2cn(-c3cc(N4CCOCC4)ncn3)cn2)cc1,-1,0,7,15,17
CCOC(=O)c1c(-c2ccc(C)o2)csc1NC(=O)COC(=O)c1cc(=O)[nH]c2ccccc12,9,-2,/,37*,/
Cc1nn(-c2cccc(Cl)c2)c2c1C(c1cccnc1)c1c(ncn3nc(-c4ccncc4)nc13)O2 (centres undefined),4,0,4,13,14
CC1(NC(=O)c2ccnc(Cc3ccc(F)cc3)c2)CCS(=O)(=O)C1 (centres undefined),1,0,-2,-4,-17
O=C(NCc1ccccc1F)c1ccc(Cl)c(S(=O)(=O)N2CCCCC2)c1,9,5,38*,9,22
CCN(CC)S(=O)(=O)c1ccc(/C(=C\Nc2ccc(Cl)cc2)c2ncc(C(F)(F)F)cc2Cl)s1,3,36*,4,13,-11
O=C1[C@H]2[C@@H](C(=O)N1c1ccc(Cl)cc1Cl)[C@]1(C(=O)Nc3ccc(F)cc31)N1CCC[C@@H]21,-4,-153,-204,-123,i
CS(=O)(=O)c1ccc2nc(N(Cc3cccnc3)C(=O)c3ccc4ccccc4c3)sc2c1,7,63*,20,53*,52*
CN1c2ccc(F)cc2O[C@@H]2C[C@@H](NC(=O)c3cncn3C)[C@@H](O)[C@@H]21,0,4,2,-4,-1
COc1ccc(CNC(=O)CCc2ccc3nc(NC(=O)C(C)C)sc3c2)cc1,5,-28,0,11,33*
COc1ccc(NC(=O)CS(=O)(=O)c2[nH]c(-c3ccc(C)cc3)nc2-c2ccccc2)cc1Cl,13,7,9,21,60*
O=C(CSc1n[nH]c(-c2ccccc2Cl)n1)Nc1ccc2c(c1)OCCO2,4,-39,38*,-5,0
CC1CCCN(S(=O)(=O)c2ccc(-n3cnc(C(=O)N4CCCC4)c3)nc2)C1 (centres undefined),0,-5,-2,29,46*
O=C1C(O)=C(c2ccc(O)cc2)C(=O)C(O)=C1c1ccccc1,8,1,26,13,33*
Cc1ccc(NC(=O)Nc2cccn3nc(C)nc23)cc1,1,3,47*,1,14
COc1ccc(C)cc1NC(=O)CN1C(=O)C2CCCC2=Nc2ccccc21 (centres undefined),25,42*,22,82*,77*
COc1ccc(-c2cc(N3CCN(C(=O)c4ccccn4)CC3)n[nH]2)cc1,0,-7,-17,-10,-23
